Nine compounds from PubChem BioAssay (NCI) can be followed below.

The structures appear in SMILES notation. Compounds without any hit were thinned out: in the full panel of roughly 79,000, 15% have a hit. Values without a mark were called inactive. The source made the active and inactive calls. Cut-off read from the data, not from the text of the source: active = growth inhibition above about 70%; inactive = the rest.

Assay [1] is described as follows: NCI Yeast Anticancer Drug Screen. Data for the rad50 strain (AID 155).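 Note: 0% = growth of vehicle-only cultures of the same strain.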 Particulars: S. cerevisiae rad50 strain growth inhibition, stronger effect = higher value. In a few lines:
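Cells are treated with compound, grown, and their growth is then scored against vehicle-only cultures of the same repair-deficient yeast strain.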

Assay [2] is described as follows: NCI Yeast Anticancer Drug Screen. Data for the mec2-1 strain (AID 157). Particulars: S. cerevisiae mec2-1 strain, stronger effect = higher value. In a few lines:
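Compounds were applied to mec2-1 yeast cells. Their growth was then compared with that of vehicle-treated cultures to give growth inhibition.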

The nature of assay [3]: NCI Yeast Anticancer Drug Screen. Data for the sgs1 mgt1 strain (AID 161).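 Note: 0% = growth of cultures given vehicle only.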 The conditions noted are these: S. cerevisiae sgs1 mgt1 strain, stronger effect = higher value. In a few lines: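 This yeast growth screen uses a strain with defined DNA-repair lesions; compound-treated growth is compared with vehicle-treated growth.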
A short description of assay [4]: NCI Yeast Anticancer Drug Screen. Data for the cln2 rad14 strain (AID 165).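 Note: 0% = growth equal to vehicle treated cultures.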 The conditions noted are these: S. cerevisiae cln2 rad14 strain, stronger effect = higher value. Put shortly: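 Strain: cln2 rad14 yeast, altered in cell cycle control and DNA damage repair. Read-out: growth inhibition vs vehicle.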
The nature of assay [5]: NCI Yeast Anticancer Drug Screen. Data for the bub3 strain (AID 167). Particulars: S. cerevisiae bub3 mutant strain, stronger effect = higher value. Put shortly: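 Part of a panel of yeast mutants defective in DNA damage repair or cell cycle regulation. Each strain is grown with compound, and inhibition is calculated relative to solvent-treated cultures.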
A short description of assay [6]: NCI Yeast Anticancer Drug Screen. Data for the mlh1 rad18 strain (AID 175). The conditions noted are these: S. cerevisiae mlh1 rad18 strain growth inhibition, stronger effect = higher value. In a few lines:
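A repair-deficient yeast strain is exposed to test compound, and growth is scored relative to vehicle-treated controls.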

[7] abbreviates: at 5.0 µM (retest, dose inferred, filed as 0.5).
The mark [8] stands for this setting: at 50.0 µM (retest, dose inferred, filed as 5.0).

Turning to `O=[N+]([O-])c1cc(Cl)cc(C(c2cc(Cl)cc([N+](=O)[O-])c2O)C(Cl)(Cl)Cl)c1O`, the growth inhibition was 52% in assay [1] (setting [7]); 94% (active) in assay [1] (setting [8]); 97.7% (active) in assay [1] (at 50.0 µM); 50% in assay [2] (setting [7]); 98% (active) in assay [2] (setting [8]); 98.4% (active) in assay [2] (at 50.0 µM). Besides, the growth inhibition was 38% in assay [3] (setting [7]); 92% (active) in assay [3] (setting [8]); 98.1% (active) in assay [3] (at 50.0 µM); 36% in assay [4] (setting [7]); 96% (active) in assay [4] (setting [8]); 97% (active) in assay [4] (at 50.0 µM). The growth inhibition in assay [5] (setting [7]) was 33%; in assay [5] (setting [8]), 96% (active); in assay [5] (at 50.0 µM), 97.2% (active); in assay [6] (setting [7]) it was 66%; in assay [6] (setting [8]) it was 96% (active); in assay [6] (at 50.0 µM), 98.3% (active).
For the compound `CCc1c(C(=O)OC)c(C(=O)OC)c(-c2ccccc2)n1CCn1c(CC)c(C(=O)OC)c(C(=O)OC)c1-c1ccccc1`, the growth inhibition in assay [1] (setting [7]) is -2%; in assay [1] (setting [8]) it was 82% (active); in assay [1] (at 50.0 µM), 50.1%; in assay [2] (setting [7]), -2%; in assay [2] (setting [8]), 64%; in assay [2] (at 50.0 µM) it was 38.2%. For the same compound, the growth inhibition in assay [3] (setting [7]) was -2%; in assay [3] (setting [8]) it was 74% (active); in assay [3] (at 50.0 µM), 28.6%; in assay [4] (setting [7]), 1%; in assay [4] (setting [8]), 52%; in assay [4] (at 50.0 µM) it was 25.5%. Besides, the growth inhibition was 1% in assay [5] (setting [7]); 83% (active) in assay [5] (setting [8]); 98.5% (active) in assay [5] (at 50.0 µM); 2% in assay [6] (setting [7]); 54% in assay [6] (setting [8]); 40.4% in assay [6] (at 50.0 µM).
Regarding `CN(C)c1nc(Cl)nc2c1ncn2C1OCC(O)C(O)C1O` (configuration not stated), the growth inhibition in assay [1] (setting [7]) was -4%; in assay [1] (setting [8]), 3%; in assay [1] (at 50.0 µM) it was 10.7%; in assay [2] (setting [7]), -8%; in assay [2] (setting [8]), 4%; in assay [2] (at 50.0 µM) it was 22%. Moreover, the growth inhibition was 9% in assay [3] (setting [7]); 7% in assay [3] (setting [8]); 5.05% in assay [3] (at 50.0 µM); 1% in assay [4] (setting [7]); -6% in assay [4] (setting [8]); 1.25% in assay [4] (at 50.0 µM). Besides, the growth inhibition in assay [5] (setting [7]) is -1%; in assay [5] (setting [8]) it was -7%; in assay [5] (at 50.0 µM) it was -5.1%; in assay [6] (setting [7]) it was 11%; in assay [6] (setting [8]), 11%; in assay [6] (at 50.0 µM), 42.5%.
Turning to `COc1c(OC)c(C2(O)C(=O)N(C)c3ccccc32)c(OC)c(OC)c1C1(O)C(=O)N(C)c2ccccc21` (configuration not stated), the growth inhibition in assay [1] (setting [7]) is -1%; in assay [1] (setting [8]) it was 2%; in assay [1] (at 50.0 µM) it was 7.2%; in assay [2] (setting [7]), -2%; in assay [2] (setting [8]), 12%; in assay [2] (at 50.0 µM), 3.9%. Besides, the growth inhibition was -3% in assay [3] (setting [7]); 1% in assay [3] (setting [8]); -4.9% in assay [3] (at 50.0 µM); -10% in assay [4] (setting [7]); -2% in assay [4] (setting [8]); -0.05% in assay [4] (at 50.0 µM). Moreover, the growth inhibition in assay [5] (setting [7]) is -3%; in assay [5] (setting [8]) it was -2%; in assay [5] (at 50.0 µM), 4.85%; in assay [6] (setting [7]), -1%; in assay [6] (setting [8]), 22%; in assay [6] (at 50.0 µM), 7.15%.
In the case of `Oc1ccc2c(c1O)/C(=C/C=NCC1(O)OCC(O)C(O)C1O)C=N2` (configuration not stated), the growth inhibition in assay [1] (setting [7]) was 2%; in assay [1] (setting [8]), -7%; in assay [1] (at 50.0 µM), 67.3%; in assay [2] (setting [7]), 5%; in assay [2] (setting [8]), -7%; in assay [2] (at 50.0 µM) it was 67.4%. The growth inhibition in assay [3] (setting [7]) was 4%; in assay [3] (setting [8]), 1%; in assay [3] (at 50.0 µM), 88.4% (active); in assay [4] (setting [7]) it was 0%; in assay [4] (setting [8]), -9%; in assay [4] (at 50.0 µM) it was 83.5% (active). Further, the growth inhibition in assay [5] (setting [7]) was 2%; in assay [5] (setting [8]), -3%; in assay [5] (at 50.0 µM), 48.3%; in assay [6] (setting [7]), 2%; in assay [6] (setting [8]) it was -2%; in assay [6] (at 50.0 µM) it was 77% (active).
For the compound `C=C1C(=O)O[C@@H]2CC(CO)=C([C@@H](C)CCCO)[C@@H](OC(=O)/C(C)=C\C)[C@H]12`, the growth inhibition was 3% in assay [1] (setting [7]); 10% in assay [1] (setting [8]); 92.2% (active) in assay [1] (at 50.0 µM); 5% in assay [2] (setting [7]); 33% in assay [2] (setting [8]); 94.3% (active) in assay [2] (at 50.0 µM). The growth inhibition in assay [3] (setting [7]) was 4%; in assay [3] (setting [8]) it was 25%; in assay [3] (at 50.0 µM), 93.8% (active); in assay [4] (setting [7]), 1%; in assay [4] (setting [8]) it was 6%; in assay [4] (at 50.0 µM), 92.2% (active). Further, the growth inhibition in assay [5] (setting [7]) was 9%; in assay [5] (setting [8]) it was 65%; in assay [5] (at 50.0 µM), 92.8% (active); in assay [6] (setting [7]), -2%; in assay [6] (setting [8]), 29%; in assay [6] (at 50.0 µM), -33.3%.
As for `CC(=O)c1c(-c2ccc(Cl)cc2)c(-c2ccc(Cl)cc2)nn(CCO)c1=O`, the growth inhibition in assay [1] (setting [7]) was 12%; in assay [1] (setting [8]) it was 86% (active); in assay [1] (at 50.0 µM), 97.8% (active); in assay [2] (setting [7]) it was 4%; in assay [2] (setting [8]), 76% (active); in assay [2] (at 50.0 µM) it was 97.9% (active). The growth inhibition in assay [3] (setting [7]) was 2%; in assay [3] (setting [8]), 89% (active); in assay [3] (at 50.0 µM), 98.2% (active); in assay [4] (setting [7]) it was 3%; in assay [4] (setting [8]), 78% (active); in assay [4] (at 50.0 µM), 89.3% (active). Moreover, the growth inhibition is 4% in assay [5] (setting [7]); 78% (active) in assay [5] (setting [8]); 92.1% (active) in assay [5] (at 50.0 µM); 4% in assay [6] (setting [7]); 80% (active) in assay [6] (setting [8]); 97.8% (active) in assay [6] (at 50.0 µM).
Regarding `CCN(CC)CCCC(=O)Nc1cc(OC)cc2cccnc12`, the growth inhibition was 2% in assay [1] (setting [7]); 0% in assay [1] (setting [8]); 3.65% in assay [1] (at 50.0 µM); 15% in assay [2] (setting [7]); -3% in assay [2] (setting [8]); 6.3% in assay [2] (at 50.0 µM). The growth inhibition in assay [3] (setting [7]) was 8%; in assay [3] (setting [8]) it was 1%; in assay [3] (at 50.0 µM), -4.7%; in assay [4] (setting [7]) it was 1%; in assay [4] (setting [8]), -1%; in assay [4] (at 50.0 µM) it was -2.55%. Moreover, the growth inhibition in assay [5] (setting [7]) was 1%; in assay [5] (setting [8]), -3%; in assay [5] (at 50.0 µM), -1.85%; in assay [6] (setting [7]), 2%; in assay [6] (setting [8]) it was -1%; in assay [6] (at 50.0 µM) it was 13.4%.
`C=CCOC(=O)CCC(=O)N(CC)CC`: the growth inhibition was 4% in assay [1] (setting [7]); -10% in assay [1] (setting [8]); -8.95% in assay [1] (at 50.0 µM); -1% in assay [2] (setting [7]); 1% in assay [2] (setting [8]); -12.7% in assay [2] (at 50.0 µM). For the same compound, the growth inhibition in assay [3] (setting [7]) was -6%; in assay [3] (setting [8]), -11%; in assay [3] (at 50.0 µM) it was -25.1%; in assay [4] (setting [7]) it was -7%; in assay [4] (setting [8]), 0%; in assay [4] (at 50.0 µM) it was 72.5% (active). Moreover, the growth inhibition in assay [5] (setting [7]) is -2%; in assay [5] (setting [8]) it was 1%; in assay [5] (at 50.0 µM) it was -7.35%; in assay [6] (setting [7]), -2%; in assay [6] (setting [8]) it was -10%; in assay [6] (at 50.0 µM), -2.3%.
